Experimental data from PubChem BioAssay AID2158 (National Center for Advancing Translational Sciences (NCATS), 2009).
Values joined by “and” are separate entries in the source; they are usually repeats but may differ in a detail not shown here. Equal values may be shown once. Records with an inconclusive call do not appear. Active and inactive are the calls of the source. Calls come from the whole dose curve; as a rule, active = well fitted inhibition curve with a large enough effect; inconclusive = small, poorly fitted or top-dose-only effect; inactive = no such curve, though single readings can be large or run the other way.

target: Cruzipain (Trypanosoma cruzi) (UniProt P25779); assay: Confirmation qHTS Assay for Inhibitors of Cruzain; conditions: purified cruzain, Z-FR-AMC fluorescence, 0.01% Triton; note: nearly all actives have a fitted effect of over 40% in size;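 for Activity change, negative = inhibition: plate controls were uninhibited enzyme control for no effect and buffer wells lacking enzyme for full effect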
How it was run: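 Reaction progress from the 60 s rise in AMC fluorescence (ex 360, em 450 nm) after adding 2 uM Z-FR-AMC. Before this, 1.5 nM cruzain sat 15 min at room temperature with compound in pH 5.5 acetate buffer with 5 mM DTT and 0.01% Triton X-100.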
Potency is the fitted concentration of half-maximal effect.

Cruzipain (Trypanosoma cruzi), sequence (P25779 123-467 limits assumed): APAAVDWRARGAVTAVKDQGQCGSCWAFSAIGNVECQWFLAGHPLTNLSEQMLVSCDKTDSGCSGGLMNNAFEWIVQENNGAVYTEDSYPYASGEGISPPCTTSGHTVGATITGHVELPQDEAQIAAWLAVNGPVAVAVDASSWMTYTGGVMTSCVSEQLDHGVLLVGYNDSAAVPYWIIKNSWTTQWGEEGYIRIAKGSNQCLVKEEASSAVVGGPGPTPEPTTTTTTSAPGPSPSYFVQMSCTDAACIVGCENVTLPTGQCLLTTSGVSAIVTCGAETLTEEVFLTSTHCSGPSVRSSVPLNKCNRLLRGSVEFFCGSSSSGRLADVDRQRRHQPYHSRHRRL

Potency, active:
O=C(N[C@@H](Cc1ccccc1)C(=O)CCl)OCc1ccccc1 0.447 µM
CCN(CC)c1nc(C#N)nc(OC)n1 7.08 µM
CC(=O)n1cc(/C=C2/N=C(c3ccccc3)OC2=O)c2ccccc21 0.794 µM
COc1cc(Cl)c(C)cc1NC(=O)C(OC(=O)CNC(=O)c1ccccc1)c1ccccc1 (centres undefined) 31.6 µM
NC(=S)N/N=C\c1ccc(-c2cccc(Cl)c2Cl)o1 1 µM
O=C(NCCc1nc2ccccc2n1CCOc1ccc(Cl)cc1)C1CCCCC1 0.158 µM
N#Cc1nc(Nc2cccc(Cl)c2)c2ncn(C3CCCC3)c2n1 0.0501 µM
CC(C)(C)c1ccc(S(=O)(=O)c2cnc(SCC(=O)Nc3ccc(F)c(Cl)c3)[nH]c2=O)cc1 3.98 µM
CCc1ccc(OCCCCn2c(CCNC(=O)C3CCCCC3)nc3ccccc32)cc1 1.58 µM
O=c1cc(-c2ccccc2Cl)oc2c(NS(=O)(=O)c3cc(Cl)cc(Cl)c3O)ccc(O)c12 7.08 µM
CN(C)c1ccc(C(=O)NCC(=O)OC(C(=O)Nc2cc(C(F)(F)F)ccc2Cl)c2ccccc2)cc1 (centres undefined) 14.1 µM
O=C(COC(=O)CNC(=O)C1CCCCC1)NC1CC1 15.8 µM
COc1ccc(Nc2nc(C#N)nc(NC3CCCC3)n2)cc1 0.447 µM
Cc1ccc(C(=O)NCC(=O)OCC(=O)c2ccc3ccccc3c2)cc1 12.6 µM
N#Cc1nc(Nc2ccccc2)nc(NC2CCCCC2)n1 1.41 µM
COc1ccc(C(F)(F)F)cc1NC(=O)C(OC(=O)CNC(=O)c1ccccc1)c1ccccc1 (centres undefined) 14.1 µM
Cc1ccccc1OCCCCn1c(CCNC(=O)C2CCCCC2)nc2ccccc21 0.562 µM
CC(C)(C)c1ccccc1Nc1nc(C#N)nc(NC2CCCC2)n1 2 µM
O=C(O)c1c(Sc2ccccc2)c2cc(Cl)ccc2n1Cc1ccc(Cl)cc1 8.91 µM
N#Cc1c(N2CCOCC2)nc(-c2ccco2)c2c1CCCC2 3.98 µM
CCC(C)[C@@H](N)C(=O)N/N=C/c1ccc2ncccc2c1 (some centres undefined) 22.4 µM
O=C(CNC(=O)c1ccc(Cl)cc1Cl)OC(C(=O)Nc1cc(C(F)(F)F)ccc1Cl)c1ccccc1 (centres undefined) 7.08 µM
CNc1oc(Cc2ccccc2)nc1S(=O)(=O)c1ccc(Cl)cc1 25.1 µM
O=C(CNC(=O)c1ccc2ccccc2c1)OC(C(=O)Nc1cc(C(F)(F)F)ccc1Cl)c1ccccc1 (centres undefined) 4.47 µM
CCn1cnc2c(Nc3ccc(Cc4cccnc4)cc3)nc(C#N)nc21 14.1 µM

Activity change, negative = inhibition, inactive:
COc1ccccc1CCNC(=O)CNC(=O)Cc1cccc2ccccc12 5.36%
COc1cccc(OC)c1-c1nn2c(-c3n[nH]c4c3CCC4)nnc2s1 -13% and -10.1%
CCOC(=O)[C@H](CCc1ccccc1)N[C@@H](C)C(=O)N1[C@H](C(=O)O)C[C@H]2CCCC[C@@H]21 0.349%
O=C(CNC(=O)c1ccccc1)NCC(=O)OCC(=O)c1cccc2ccccc12 -13.9%
CCCNC(=O)Cn1c(SCc2ccccc2C)nc2ccncc21 -2.3%
CCCCNC(=O)Cn1c(SCc2cccc(C)c2)nc2ccncc21 -22.6%
CCC(c1nnnn1Cc1ccccc1)N(Cc1ccccc1)Cc1cc2cc(C)ccc2[nH]c1=O (centres undefined) -9.93%
N#CN1CCC(NC(=O)c2cccc(C(F)(F)F)c2)CC1 -5.22%
Cc1ccccc1OCC(=O)NCC(=O)OC(c1ccccc1)c1ccccc1 -14.6%
Cc1cc2c(C)cc(=O)oc2c2c1NCCC2 -19.4%
CN(CCNC(=O)c1cc2c(=O)n(C)c3ccccc3c2n1C)Cc1ccccc1 -49.8%
CCc1ccc2[nH]c(=O)c(CN(Cc3ccccc3)Cc3nnnn3Cc3ccccc3)cc2c1 -20%
O=C(Cc1nnc(-c2cc3ccccc3[nH]2)s1)Nc1cc(C(F)(F)F)ccc1Cl -8.66% and 1.72%
Cc1ccc(O/C=C2/Nn3c(nnc3-c3cc(-c4ccccc4)n[nH]3)S2)cc1 -1.56%
